The panel holds about 83,000 compounds, 20% with a hit somewhere; the sample as a whole holds those more often.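 Compound tested at a single concentration for 48 hours in 96-well plates; a percent growth value below 10 was scored as active.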 Values without a mark were called inactive. Calls of active or inactive are those of the source.
Tests used:
Test in all cases: NCI-60 one-dose screen, 48 h (100 = growth as untreated, 0 = no growth, -100 = all killed)
Details in all cases: 10 µM unless noted
NCI-H23 lung = test system: NCI-H23 lung
NCI-H226 lung = test system: NCI-H226 lung
NCI-H322M lung = test system: NCI-H322M lung
HOP-62 NSCLC = test system: HOP-62 NSCLC
NCI-H460 lung = test system: NCI-H460 lung
HOP-92 NSCLC = test system: HOP-92 NSCLC
NCI-H522 lung = test system: NCI-H522 lung
A549/ATCC NSCLC = test system: A549/ATCC NSCLC
786-0 renal = test system: 786-0 renal
COLO 205 colon = test system: COLO 205 colon
DU-145 prostate = test system: DU-145 prostate
K-562 leukemia = test system: K-562 leukemia
MALME-3M melanoma = test system: MALME-3M melanoma
MDA-MB-231 breast = test system: MDA-MB-231 breast
RXF 393 renal = test system: RXF 393 renal
SF-268 CNS = test system: SF-268 CNS
SF-539 CNS = test system: SF-539 CNS
UACC-257 melanoma = test system: UACC-257 melanoma
M14 melanoma = test system: M14 melanoma
SF-295 CNS = test system: SF-295 CNS

Structure (SMILES)	growth (NCI-H23 lung)	growth (NCI-H226 lung)	growth (NCI-H322M lung)	growth (HOP-62 NSCLC)	growth (NCI-H460 lung)	growth (HOP-92 NSCLC)	growth (NCI-H522 lung)	growth (A549/ATCC NSCLC)	growth (786-0 renal)	growth (COLO 205 colon)	growth (DU-145 prostate)	growth (K-562 leukemia)	growth (MALME-3M melanoma)	growth (MDA-MB-231 breast)	growth (RXF 393 renal)	growth (SF-268 CNS)	growth (SF-539 CNS)	growth (UACC-257 melanoma)	growth (M14 melanoma)	growth (SF-295 CNS)
c1ccc2[nH]c(-c3cc(-c4ccc5c(c4)OCO5)n[nH]3)nc2c1	68.8%	70.7%	67.1%	62.6%	46.4%	119%	32.9%	58.8%	55.7%	70.3%	69.1%	36.3%	38.2%	65%	59.6%	70.5%	52.4%	66.4%	45.8%	
COc1ccc(-c2cc(/C=C/C(=O)c3ccc(OC)c(OC)c3)[nH]n2)cc1	32.7%	50.9%	26.1%	8.64% (active)	-71.1% (active)	66.6%	1.47% (active)	29.2%	13%	24.5%	0.792% (active)	-29.8% (active)	63.1%	28.8%	8.62% (active)	7.76% (active)	-50.7% (active)	73.9%	41.8%	
COc1cc(-c2nc(-c3ccccc3)c(-c3ccccc3)[nH]2)cc(OC)c1O	-31.9% (active)	48.9%	13%	-26.5% (active)	-37.5% (active)	38.2%	-23% (active)	-30.9% (active)	19.3%	-73.8% (active)	-23.5% (active)	3.86% (active)	-28.9% (active)	0.0647% (active)	-48.8% (active)	4.5% (active)	0.938% (active)	6.33% (active)	-18.8% (active)	
Cc1cc(C)c(NC(=O)c2sc3nc4c(cc3c2N)CCCC4)c(C)c1	59.8%	78.6%	88.7%	24.1%	28.8%	52.3%	4.49% (active)	50.1%	47.3%	42.6%	70.3%	12.4%	44.7%	71.8%	57.9%	48.8%	26.9%		24.5%	29.2%
O=Cc1nc2ccccc2[nH]1	97.9%	97.6%	110%	90.1%	109%	86.1%	84.8%	84.5%	101%	106%	105%	97.6%	104%	94.9%	112%	104%	97.5%		90.9%	101%
CCOC(=O)c1ccc2c(c1)[n+](=O)c(C(=O)C1CCCS1)c(C(F)(F)F)n2[O-] (stereo not drawn)	-87% (active)	-54.9% (active)	-87.6% (active)	-90.6% (active)	-73.7% (active)	-83.6% (active)	-83.3% (active)	-94.9% (active)	-92.3% (active)	-84.8% (active)	-96.5% (active)	-52.6% (active)		-76.8% (active)	-92.3% (active)	-89.6% (active)	-83.8% (active)	-90.4% (active)	-96.6% (active)	-88% (active)
Cn1cc(-c2csc(-c3c[nH]c4ccc(F)cc34)n2)c2cccnc21	50.4%	59.7%	74.8%	43.2%	11.4%	71.9%	12.6%	46.5%	66.6%	35.6%	61.9%	19.8%		50.1%	54.4%	51.1%	31%	63.4%	13.7%	14.8%
Cn1cc(-c2csc(-c3c[nH]c4ccccc34)n2)c2cccnc21	30.3%	60.3%	56.1%	45.5%	14.6%	49.5%	5.06% (active)	40.3%	45.7%	9.57% (active)	16.5%	18.9%		48.3%	12.6%	45.4%	-1.15% (active)	64.6%	23.8%	6.62% (active)
Cn1cc(-c2nc(-c3cn(C)c4ncccc34)cs2)c2cc(F)ccc21	43.3%	68.8%	57%	53.7%	15.8%	72.4%	-0.482% (active)	38.1%	45.9%	31.3%	57.4%	16%		47.1%	30.8%	52.2%	26.6%	61.7%	17.2%	16.3%
O=C(NO)c1ccc(Cn2c(=O)n(-c3ccccc3)c(=O)c3ccccc32)cc1	-38.7% (active)	41.3%	38.8%	29.3%	39%	48.4%	-21.7% (active)	37.7%	71%	-62.4% (active)	21.9%	3.42% (active)		55.1%	-13.1% (active)	43.9%	-8.95% (active)		2.72% (active)	13.6%
Cn1cc(-c2nc(-c3c[nH]c4ncccc34)cs2)c2cc(Br)ccc21	93.5%	95.7%	76.4%	109%	81.7%	89.1%	86.5%	86.7%	80.6%	106%	73.2%	59.5%		84.6%	75.7%	99.1%	108%	120%	75.5%	84.6%
Fc1cccc(-c2[nH]nc3nc(Nc4cccnc4)sc23)c1	43.3%	70.8%	65.1%	55.4%	21.2%	86.4%	16%	37.8%	53.6%	15.7%	29.4%	21%		78.2%	44.5%	60.6%	24%	72.4%	45.5%	27.4%
COCCNC1=C(Cl)C(=O)c2ccccc2C1=O	64.8%	95.9%	113%	117%	95.4%	137%	96.1%	88.8%	114%	110%	53.9%	99.8%		99.6%	105%	95.6%	136%	100%	96.9%	75.1%
Oc1cccc2oc(=S)[nH]c12	104%	106%	128%	104%	116%	102%	101%	107%	106%	117%	118%	118%		99.1%	112%	111%	88.8%	114%	111%	118%
CCOc1ccc(NC(=O)c2ccccc2-c2ccccc2C(=O)O)cc1	109%	104%	106%	106%	113%	106%	104%	107%	105%	113%	106%	90.2%		107%	114%	105%	117%	112%	113%	115%
Cc1ccc2c(c1)c(-c1nc(-c3c[nH]c4ncccc34)cs1)cn2C	71.9%	88.9%	73.1%	105%	56.8%	83.8%	70.5%	87.8%	83%	112%	115%	81%		75.7%	97.4%	128%	92%	115%	101%	101%
